From PubChem BioAssay (NCI)
Values joined by “and” are separate entries in the source; they are usually repeats but may differ in a detail not shown here. Equal entries are not always repeated. Compounds without any hit were thinned out: in the full panel of roughly 79,000, 15% have a hit. Active and inactive are the calls of the source. No stated cut-off is given here; in the data, active means growth inhibition above about 70%; inactive means the rest.

Key:
[1] = NCI Yeast Anticancer Drug Screen. Data for the rad52 strain (AID 147);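 further: 0% = growth of vehicle-treated control cultures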; conditions: S. cerevisiae rad52 mutant growth inhibition, stronger effect = higher value
Outline: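 Measured: yeast growth inhibition. System: strain with a defined DNA damage repair alteration. Reference: vehicle-treated control cultures.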

[2] = NCI Yeast Anticancer Drug Screen. Data for the wt1 strain (AID 149);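 further: 0% = growth of vehicle-treated wt1 cultures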; conditions: S. cerevisiae wt1 strain (SPY 50644) growth inhibition, stronger effect = higher value
Outline: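 Measured: growth of wt1 yeast under compound versus vehicle treatment, reported as inhibition.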

[3] = NCI Yeast Anticancer Drug Screen. Data for the rad50EPP+ strain (AID 151);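 further: 0% = growth of vehicle-treated control cultures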; conditions: S. cerevisiae rad50 mutant strain, stronger effect = higher value
Outline: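 One strain with a rad50 alteration (rad50EPP+) was compound-treated, its growth then compared to that of vehicle controls.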

[4] = NCI Yeast Anticancer Drug Screen. Data for the mgt1 strain (AID 153); conditions: S. cerevisiae mgt1 mutant growth inhibition, stronger effect = higher value
Outline: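 After exposure of the mgt1 yeast mutant to compound, growth was measured and reported as inhibition compared with vehicle controls.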

[5] = NCI Yeast Anticancer Drug Screen. Data for the rad50 strain (AID 155);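 further: 0% = growth of vehicle-only cultures of the same strain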; conditions: S. cerevisiae rad50 strain growth inhibition, stronger effect = higher value
Outline: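 Growth of the mutant yeast was measured after compound exposure and referenced to vehicle-treated cultures.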

[6] = NCI Yeast Anticancer Drug Screen. Data for the mec2-1 strain (AID 157); conditions: S. cerevisiae mec2-1 strain, stronger effect = higher value
Outline: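 Test agents were screened against the mec2-1 yeast strain, with defined DNA repair or cell cycle alteration. Growth was scored as inhibition against vehicle-only controls.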

[7] = NCI Yeast Anticancer Drug Screen. Data for the rad14 strain (AID 159);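 further: 0% = growth of vehicle-treated control cultures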; conditions: S. cerevisiae rad14 strain growth inhibition, stronger effect = higher value
Outline: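 Here, inhibition of yeast growth was measured after compound exposure, using a strain with a genetic defect in DNA damage repair and vehicle-treated cultures as the reference.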

[8] = NCI Yeast Anticancer Drug Screen. Data for the sgs1 mgt1 strain (AID 161);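 further: 0% = growth of cultures given vehicle only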; conditions: S. cerevisiae sgs1 mgt1 strain, stronger effect = higher value
Outline: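 Mutant yeast exposed to compound; growth scored against vehicle-only wells.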

[9] = NCI Yeast Anticancer Drug Screen. Data for the CLN2oe strain (AID 163);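 further: 0% = growth of vehicle-only control cultures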; conditions: S. cerevisiae CLN2oe strain, stronger effect = higher value
Outline: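 Here, growth inhibition in a cell-cycle-altered yeast strain after compound exposure was quantified against vehicle control growth.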

[10] = NCI Yeast Anticancer Drug Screen. Data for the cln2 rad14 strain (AID 165);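 further: 0% = growth equal to vehicle treated cultures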; conditions: S. cerevisiae cln2 rad14 strain, stronger effect = higher value
Outline: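 Growth of compound-exposed yeast (cln2 rad14 genotype) measured and expressed as inhibition relative to vehicle.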

[11] = NCI Yeast Anticancer Drug Screen. Data for the bub3 strain (AID 167); conditions: S. cerevisiae bub3 mutant strain, stronger effect = higher value
Outline: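 Whole-cell yeast assay. The mutant strain was incubated with compounds, and growth inhibition was determined by comparison with vehicle-treated cells.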

[12] = NCI Yeast Anticancer Drug Screen. Data for the wt2 strain (AID 169);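 further: 0% = growth of vehicle-treated yeast cultures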; conditions: S. cerevisiae wt2 strain growth inhibition, stronger effect = higher value
Outline: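 Genetically defined yeast strains from a DNA-repair/cell-cycle panel were used. Compound-exposed yeast growth was measured, and the inhibition was calculated relative to vehicle treatment.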

[13] = NCI Yeast Anticancer Drug Screen. Data for the mlh1 strain (AID 171);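 further: 0% = growth of vehicle-treated control cultures of the same strain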; conditions: S. cerevisiae mlh1 strain growth inhibition, stronger effect = higher value
Outline: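 Here the genetically defined yeast mutant is grown with each compound, and the extent to which its growth falls below that of vehicle-exposed cells is reported.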

[14] = NCI Yeast Anticancer Drug Screen. Data for the sgs1 strain (AID 173);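 further: 0% = growth of vehicle-only control cultures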; conditions: S. cerevisiae sgs1 mutant, stronger effect = higher value
Outline: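 Relative growth inhibition, referenced to vehicle, was determined in a yeast strain with a defined alteration affecting DNA damage repair or cell cycle control after compound exposure.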

[15] = NCI Yeast Anticancer Drug Screen. Data for the mlh1 rad18 strain (AID 175); conditions: S. cerevisiae mlh1 rad18 strain growth inhibition, stronger effect = higher value
Outline: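 In this whole-cell yeast screen, a strain with altered DNA damage repair is challenged with compound, and its growth is measured against matched vehicle-treated controls.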

[16] = NCI Yeast Anticancer Drug Screen. Data for the rad18 strain (AID 177); conditions: S. cerevisiae rad18 mutant growth inhibition, stronger effect = higher value
Outline: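 Screen uses a yeast strain with a defined lesion in DNA damage repair; compound effect is read as loss of growth compared to untreated vehicle cultures.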

[17] = at 5.0 µM (retest, dose inferred, filed as 0.5)
[18] = at 50.0 µM (retest, dose inferred, filed as 5.0)

Measured: growth inhibition

c1ccc2cc3n[se]nc3cc2c1
inactive: [1]; at 1.2 µM 2% | [1]; at 3.7 µM 5% | [1]; at 11.0 µM 17% | [1]; at 33.0 µM 47% | [2]; at 1.2 µM 5% | [2]; at 3.7 µM 2% | [2]; at 11.0 µM 6% | [2]; at 33.0 µM 13% | [3]; at 1.2 µM 2% | [3]; at 3.7 µM 13% | [3]; at 11.0 µM 33% | [3]; at 33.0 µM 64% | [4]; at 1.2 µM 6% | [4]; at 3.7 µM 7% | [4]; at 11.0 µM 5% | [4]; at 33.0 µM 27% | [5]; at 1.2 µM 3% | [5]; at 3.7 µM 5% | [5]; [17] -14% | [5]; at 11.0 µM 19% | [5]; [18] 55% | [6]; at 1.2 µM 1% | [6]; at 3.7 µM 2% | [6]; [17] -14% | [6]; at 11.0 µM 8% | [6]; at 33.0 µM 16% | [6]; [18] 3% | [6]; at 50.0 µM 39.4% | [7]; at 1.2 µM 3% | [7]; at 3.7 µM 4% | [7]; at 11.0 µM 5% | [7]; at 33.0 µM 18% | [8]; [17] -15% | [8]; [18] 44% | [8]; at 50.0 µM 45.2% | [9]; at 1.2 µM -5% | [9]; at 3.7 µM 0% | [9]; at 11.0 µM 15% | [9]; at 33.0 µM 14% | [10]; [17] -21% | [10]; [18] 2% | [10]; at 50.0 µM -2.35% | [11]; at 1.2 µM -1% | [11]; at 3.7 µM 1% | [11]; [17] 13% | [11]; at 11.0 µM 4% | [11]; at 33.0 µM 28% | [11]; [18] 25% | [11]; at 50.0 µM 56.8% | [12]; at 1.2 µM 0% | [12]; at 3.7 µM 1% | [12]; at 11.0 µM 8% | [12]; at 33.0 µM 26% | [13]; at 1.2 µM 2% | [13]; at 3.7 µM 4% | [13]; at 11.0 µM 11% | [13]; at 33.0 µM 34% | [14]; at 1.2 µM 2% | [14]; at 3.7 µM 4% | [14]; at 11.0 µM 12% | [14]; at 33.0 µM 33% | [15]; [17] -11% | [15]; [18] 24%
active: [1]; at 100.0 µM 96% | [2]; at 100.0 µM 72% | [3]; at 100.0 µM 86% | [4]; at 100.0 µM 94% | [5]; at 33.0 µM 79% | [5]; at 50.0 µM 97.5% | [5]; at 100.0 µM 96% | [6]; at 100.0 µM 93% | [7]; at 100.0 µM 98% | [9]; at 100.0 µM 78% | [11]; at 100.0 µM 96% | [12]; at 100.0 µM 95% | [13]; at 100.0 µM 97% | [14]; at 100.0 µM 91% | [15]; at 50.0 µM 76.2%

N#CC(C#N)=Cc1ccc(C#N)cc1
inactive: [1]; at 1.2 µM 0% | [1]; at 3.7 µM -4% | [1]; at 11.0 µM -1% | [1]; at 33.0 µM 0% | [1]; at 100.0 µM 11% | [2]; at 1.2 µM -2% | [2]; at 3.7 µM -2% | [2]; at 11.0 µM -3% | [2]; at 33.0 µM -2% | [2]; at 100.0 µM 3% | [3]; at 1.2 µM -2% | [3]; at 3.7 µM -2% | [3]; at 11.0 µM 0% | [3]; at 33.0 µM 0% | [3]; at 100.0 µM 0% | [4]; at 1.2 µM -2% | [4]; at 3.7 µM -2% | [4]; at 11.0 µM 0% | [4]; at 33.0 µM -3% | [4]; at 100.0 µM 1% | [5]; at 1.2 µM 1% | [5]; at 3.7 µM -4% | [5]; [17] -109% | [5]; at 11.0 µM 2% | [5]; at 33.0 µM 10% | [5]; at 50.0 µM -6.65% and 24.1% | [5]; at 100.0 µM 9% | [6]; at 1.2 µM 3% | [6]; at 3.7 µM 0% | [6]; [17] -47% | [6]; at 11.0 µM 6% | [6]; at 33.0 µM 3% | [6]; [18] 15% | [6]; at 50.0 µM -8.25% and 5.55% | [6]; at 100.0 µM 7% | [7]; at 1.2 µM 1% | [7]; at 3.7 µM 1% | [7]; at 11.0 µM 2% | [7]; at 33.0 µM 6% | [7]; at 100.0 µM 16% | [8]; [17] -56% | [8]; [18] 62% | [8]; at 50.0 µM -16.8% and -0.4% | [9]; at 1.2 µM -4% | [9]; at 3.7 µM -2% | [9]; at 11.0 µM 1% | [9]; at 33.0 µM 0% | [9]; at 100.0 µM 11% | [10]; [17] -60% | [10]; [18] -7% | [10]; at 50.0 µM 50.4% and 4.05% | [11]; at 1.2 µM -4% | [11]; at 3.7 µM -8% | [11]; [17] -65% | [11]; at 11.0 µM -7% | [11]; at 33.0 µM -7% | [11]; [18] 51% | [11]; at 50.0 µM -0.75% and 31.1% | [11]; at 100.0 µM 7% | [12]; at 1.2 µM -1% | [12]; at 3.7 µM -1% | [12]; at 11.0 µM -1% | [12]; at 33.0 µM 1% | [12]; at 100.0 µM 5% | [13]; at 1.2 µM 8% | [13]; at 3.7 µM -4% | [13]; at 11.0 µM -1% | [13]; at 33.0 µM 1% | [13]; at 100.0 µM 2% | [14]; at 1.2 µM -1% | [14]; at 3.7 µM -2% | [14]; at 11.0 µM -2% | [14]; at 33.0 µM -2% | [14]; at 100.0 µM 14% | [15]; [17] -109% | [15]; at 50.0 µM -24.6% and 16.7% | [16]; at 1.2 µM -1% | [16]; at 3.7 µM -1% | [16]; at 11.0 µM -1% | [16]; at 33.0 µM 0% | [16]; at 100.0 µM 9%
active: [5]; [18] 90% | [15]; [18] 76%
